This excerpt belongs to a sample that is enriched for hits.
Pf Dd2 growth – qHTS Primary assay for Inhibitors of Plasmodium falciparum Dd2 growth in vitro. 120,000 tested, 4.3% active. Potency, µM (titrated, usually from 28.9 µM), for the others: at the highest dose activity, negative = inhibition, hits mostly inhibitors. P. falciparum Dd2 growth, SYBR Green, 72 h; active = well fitted inhibition curve with a large enough effect;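 also: plate controls were DMSO vehicle for no effect and reference drug for full effect; nearly all actives have a fitted effect of over 65% in size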
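Infected erythrocytes (Dd2, 0.3% parasitemia, 2.5% hematocrit final) are added to compound in RPMI-1640/Albumax II medium, grown 72 h at 37C in low oxygen, then lysed with saponin/Triton-X containing SYBR Green and read by fluorescence.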
An asterisk follows results filed as active; [ ] = another dose, or the depositor's remark. Potency is read from the fitted curve at half-maximal effect.

`COc1ccccc1N1CCN(C(=O)c2cc(S(=O)(=O)N3CCC(C)CC3)cn2C)CC1` gave Pf Dd2 growth 8.9µM*.
`O=C1c2c(nc(COc3ccc(F)cc3)n2Cc2ccccc2)NCCN1Cc1ccccc1` gave Pf Dd2 growth inactive.
Screening COc1ccc(C2Cn3nnc(-c4noc(-c5cccc(OC)c5)n4)c3CO2)cc1 (stereo not given) returned Pf Dd2 growth inactive.
`O=C(Nc1ccccc1)N[C@H]1[C@H](O)[C@@H](N2CCC(Cc3ccccc3)CC2)[C@@H]2OC[C@H]1O2` gave Pf Dd2 growth -5%.
`CC(C)N1CCC(N2C[C@H]3OC(=O)N(CCc4cccc(Cl)c4)[C@H]3C2)CC1` gave Pf Dd2 growth -7%.
For COc1cccc(-c2noc(CC3CCN(C(=O)c4ccc(C(C)C)cc4)CC3)n2)c1 the results were Pf Dd2 growth -16%.
Screening COc1cccc(CNC(=O)Cn2c(=O)oc3cc(S(=O)(=O)N4CCC(C)CC4)ccc32)c1 returned Pf Dd2 growth -5%.
For COc1ccc(C(=O)N2CCCC(c3nc(-c4ccccc4)no3)CCNC(=O)CC2)c(OC)n1 (stereo not given) the results were Pf Dd2 growth 11µM*.
Screening COC1CN(c2cccc(F)c2)C12CCN(C(=O)COc1ccccc1)CC2 (stereo not given) returned Pf Dd2 growth -15%.
Screening O=c1c2nc(-c3ccc(O)c(F)c3)ccc2ncn1-c1ccc(F)cc1F returned Pf Dd2 growth -26%[44.1 µM].
COc1ccc(C(=O)N2CCC(C(NC(=O)c3cccc(OC)c3)C(=O)N3CCCC3)CC2)cc1 (stereo not given) was read as Pf Dd2 growth inactive.
For COc1cccc(NC(=O)N(Cc2cn(C)c3ccccc23)C2CCCCC2)c1 the results were Pf Dd2 growth 2.8µM*.
`O=C1[C@@H]2C[C@@H](CN2C(=O)c2ccccc2)Oc2ccccc2N1Cc1ccccc1` gave Pf Dd2 growth -12%[44.1 µM].
For COc1ccc(-c2cn3c(n2)CO[C@@H](CNC(=O)c2ccccc2OC)C3)cc1 the results were Pf Dd2 growth inactive.
C=Cc1ccc(Cn2c(C)c(CNCc3cccc(Br)c3)c(C(=O)O)c2C)cc1 was read as Pf Dd2 growth -17%.
COc1ccc(S(=O)(=O)NC(C)(C)CO)cc1-c1nnc2c3ccccc3c(C)nn12 was read as Pf Dd2 growth inactive.
`COc1cccc(C2CCCN2C(=O)c2cn(Cc3ccc(F)cc3)nn2)c1` (stereo not given) gave Pf Dd2 growth -8%.
For CCOC(=O)C1CCCN(C(=O)C2COC3(CCCCC3)N2C(=O)c2ccccc2Cl)C1 (stereo not given) the results were Pf Dd2 growth inactive.
For Cc1ccc(-n2c(C3CCN(C(=O)c4cccc(C)c4)CC3)n[nH]c2=O)cc1 the results were Pf Dd2 growth -2%.
O=C(N[C@H]1CCN2C(=O)N(c3ccc(F)c(Cl)c3)C(=O)[C@@H]2C1)c1cccs1 was read as Pf Dd2 growth inactive.
Screening O=C(CCc1ccccc1)N1CC(Oc2ccc(-c3noc(C4CC4)n3)cc2)C1 returned Pf Dd2 growth -1%.
For Cc1nnc(N2CCC(C(=O)NC3CCC(C)CC3)CC2)c2nn(-c3ccc(Cl)cc3)c(C)c12 (stereo not given) the results were Pf Dd2 growth 3%.
`c1ccc2oc(N3CCN(Cc4ccc(-c5ccn[nH]5)o4)CC3)nc2c1` gave Pf Dd2 growth -7%.
For Cn1cc(CC(=O)N2CCCc3ncc(C(=O)Nc4cccc(Cl)c4)cc32)c2ccccc21 the results were Pf Dd2 growth 4.5µM*.
For CCn1nc(C)cc1C(=O)N1C[C@@H](CN2CCN(C)CC2)[C@@H](CO)C1 the results were Pf Dd2 growth -7%.
Screening O=C1[C@@H]2C[C@@H](CN2C2CCOCC2)Oc2ccccc2N1Cc1ccccn1 returned Pf Dd2 growth -15%[44.1 µM].
`O=C(NCC(F)F)C1CCCN1c1nc2ncccc2o1` (stereo not given) gave Pf Dd2 growth 13%[44.1 µM].
CCOc1ccc(C(=O)NCC(c2ccc3c(c2)OCO3)N2CCN(c3ccc(F)cc3)CC2)cc1 (stereo not given) was read as Pf Dd2 growth 11µM*.
COc1ccc(Cn2nnc(C(=O)Nc3cc(OC)ccc3OC)c2N)cc1 was read as Pf Dd2 growth inactive.
For CCCNC(=O)N1CCC(N2CC(OCC3CC3)C23CCCCC3)CC1 (stereo not given) the results were Pf Dd2 growth 8.9µM*.
COc1cccc(OCc2nc3c(n2Cc2ccccc2)C(=O)N(C)CCN3)c1 was read as Pf Dd2 growth inactive.
Screening COc1cc(OC)cc(-c2nc3nc(C)c(CCC(=O)Nc4cc(C)cc(C)c4)c(C)n3n2)c1 returned Pf Dd2 growth 8.9µM*.
